Most compounds without a hit are left out; they make up all but 1.5% or so of the library.
AID504770: growth inhibitors of E. coli YBA685 in a screen for V. cholerae RctB (chromosome II replication) inhibitors; z-score (test concentration not listed); AID 504770; 0.27% of 130,000 active; E. coli YBA685 rctB-dependent plasmid, OD600 growth, 3 h; stronger effect = lower value; in the data active = z-score below about -2, passing the limit was not always enough
Polio RdRp inh: poliovirus RNA polymerase inhibition; 0.66% of 150,000 active; poliovirus polymerase elongation, fluorescence polarization; stronger effect = lower value; AID 588519; % elongation, % (compound at 16.7 µg/mL); P03300; in the data active = % elongation below about 90%
MenB inh: blocks the Mycobacterium tuberculosis MenB enzyme; P9WNP5; AID 540299; 0.43% of 100,000 active; inhibition, % (no concentration beside the values); MenB enzyme assay, absorbance read-out; in the data active = inhibition above about 21%, passing the limit was not always enough
Mtb MbtI inh: MbtI salicylate synthase inhibition | inhibition, % (test concentration not listed) | AID 493033 | purified MbtI enzyme, fluorescence intensity read-out | P9WFX0 | 0.89% of 100,000 active; in the data active = inhibition mostly above about 56%, no sharp cut-off; inactive = mostly below about 77%
Target sequence (P9WFX0 whole entry, looked up): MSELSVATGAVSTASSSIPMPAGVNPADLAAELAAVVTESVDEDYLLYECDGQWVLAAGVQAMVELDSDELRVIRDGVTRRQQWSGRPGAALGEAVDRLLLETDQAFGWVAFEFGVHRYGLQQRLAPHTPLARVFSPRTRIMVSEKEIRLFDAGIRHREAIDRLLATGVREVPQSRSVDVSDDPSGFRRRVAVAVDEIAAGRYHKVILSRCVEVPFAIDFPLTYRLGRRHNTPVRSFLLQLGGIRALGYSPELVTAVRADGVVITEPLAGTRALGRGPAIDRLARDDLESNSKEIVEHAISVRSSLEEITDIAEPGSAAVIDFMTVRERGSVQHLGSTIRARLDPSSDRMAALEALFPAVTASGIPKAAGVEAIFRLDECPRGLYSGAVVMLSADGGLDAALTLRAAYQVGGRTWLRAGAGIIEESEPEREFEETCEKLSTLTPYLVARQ
Each line names hits and unclear results; the compound was inactive in the other large screens; ! = not active in a repeat.

O=C1C=CC(=O)C(c2ccc(C(=O)O)cc2)=C1	Mtb MbtI inh 91
NC1=NC(=O)/C(=C\c2cc3ccccc3nc2N2CCCCC2)S1	none
CCCCNC(=O)Sc1ccc2ccccc2c1	Polio RdRp inh 84
CC1=C(c2ccc(C(C)C)cc2)S(=O)(=O)N=C1N1CCC(C(=O)NCc2ccccc2)CC1	Polio RdRp inh 34 (no result: AID504770, MenB inh, Mtb MbtI inh)
CC1(C)C(=O)C2(CCCCC2)C(=O)OC1c1ccc(Br)o1 (configuration not stated)	none
CN(C)C(=O)CCCc1nc(-c2ccc(Cl)cc2)no1	AID504770 -2.4
Cc1[nH]n(-c2ccccc2)c(=O)c1/C=C1\C=c2ccccc2=NC1=O	none
Cc1nn(C)c(C)c1NC(=O)CCCC(=O)c1ccccc1	none
CC1CCCCC1NC(=O)NC(=O)CSc1nc2c(cnn2-c2ccccc2)c(=O)[nH]1 (configuration not stated)	none
CN1C(=O)Cc2cc(S(=O)(=O)CCC(=O)Nc3cccc(C(F)(F)F)c3)ccc21	none (no result: AID504770, MenB inh, Mtb MbtI inh)
O=C(c1cnccn1)N(Cc1ccc(Cl)cc1)Cc1cc2cc3c(cc2[nH]c1=O)OCCO3	MenB inh 25.0
CCOC(=O)c1sc2nc(CSc3nc(C)cc(=O)[nH]3)cc(=O)n2c1C	none (no result: Polio RdRp inh, MenB inh, Mtb MbtI inh)
CCO/C=C1/C(=O)N(C)C(=O)c2ccccc21	none
CN(C)S(=O)(=O)c1ccc(=S)[nH]c1	Mtb MbtI inh 95
CCCn1c(=S)[nH]c2ccccc21	Mtb MbtI inh 86!
CC1=C(C)C(=O)C(NCc2ccccn2)=CC1=O	Polio RdRp inh 66
Cc1cc2c(cc1C)C(=O)C(N1CCOCC1)=C(c1ccccc1)C2=O	Mtb MbtI inh 54
CC(=O)Nc1ccc(SC(F)(F)C(F)(F)C(F)(F)F)cc1	none
CC1OS(=O)OC1(c1ccccc1)c1ccccc1 (configuration not stated)	Polio RdRp inh 89 (no result: Mtb MbtI inh)
CCO/C=C1/C(=O)N(Cc2ccc(OC)cc2)C(=O)c2ccccc21	Polio RdRp inh 36
CC(=O)NC(=S)N1CCCc2ccccc21	none
Cc1ccc(Cl)cc1N1CCN(C(CC(=O)O)C(=O)c2ccc(F)cc2)CC1 (configuration not stated)	Polio RdRp inh 70, MenB inh 31
O=C(Nc1ncnc2sc3c(c12)CCC3)c1ccccc1	none (no result: Polio RdRp inh, MenB inh, Mtb MbtI inh)
Clc1cccc2sc(N3CCCC3)nc12	none
O=S(=O)(c1cccc(-c2nn(CN3CCc4ccccc4C3)c(=S)o2)c1)N1CCCCC1	none
COC(=O)CC1C(=O)NCCN1C(=O)CSc1nc2ccccc2s1 (configuration not stated)	Mtb MbtI inh 97
Nc1nnc(CCCn2c(=O)oc3ccccc32)s1	Polio RdRp inh 86 (no result: Mtb MbtI inh)
CN1/C(=C\C=N\NC(=O)Cc2cn3ccsc3n2)C(C)(C)c2ccccc21	none
COC(=O)c1sc(NC(=O)c2ccccc2)c(C(=O)OC)c1C	Polio RdRp inh 68.0 (no result: Mtb MbtI inh)
O=c1[nH]c(CSc2ccccn2)nc2ccsc12	Mtb MbtI inh 96
S=C(c1ccc(-c2ccc(Cl)cc2)o1)N1CCOCC1	Mtb MbtI inh 77
Cc1ccc(C(C)C)c(OCC(O)CNC(C)C)c1 (configuration not stated)	none (no result: Polio RdRp inh, MenB inh, Mtb MbtI inh)
CCOc1ccc(-n2c(SCC(=O)N(C)C3(C#N)CCCCC3)nc3ccccc32)cc1	none
NC(=O)c1cc(S(=O)(=O)NCC2CCN(Cc3cccc(F)c3)CC2)cs1	none
O=C(CN1CCCC1)N/N=C/c1ccc(-c2cccc(Cl)c2Cl)o1	none
O=C(O)c1ccc(S(=O)(=O)Nc2ccc3oc(=O)sc3c2)cc1	Mtb MbtI inh 77.9 (no result: Polio RdRp inh, MenB inh)
C=CCN1CCN(Cc2nnnn2Cc2ccc(OC)cc2)CC1	MenB inh 42
Cc1cccc(NC(=O)CSc2nncc(=O)[nH]2)c1	Mtb MbtI inh 58
COc1ccc2nc(SCC(=O)c3ccc(O)c(O)c3)[nH]c2c1	Mtb MbtI inh 70.2
C1=CSC(=C2SC=CS2)S1	AID504770 -3.6, Polio RdRp inh 59, MenB inh active
Nc1nc(N)c2[nH]c(-c3ccccc3)nc2n1	Polio RdRp inh 68.0
COc1cc(NC(=O)CS)cc(OC)c1	Mtb MbtI inh 90
O=C(C1CCCCC1)N1CCCCCCC1	none
O=C(O)C(=O)/C=C(\O)c1ccccc1	none (no result: Polio RdRp inh, MenB inh, Mtb MbtI inh)
CCOc1ccc(NC(=O)Cc2cccc3c(S(=O)O)cccc23)cc1	Mtb MbtI inh 65
COc1ccc(-c2nc(N)s[n+]2-c2ccccc2)cc1	Mtb MbtI inh 97.7 (no result: MenB inh)
O=C(NC1CCN(Cc2ccccc2)CC1)c1ccc(Cn2c(=O)c3ccccc3n(Cc3ccccc3)c2=O)cc1	Polio RdRp inh 73 (no result: AID504770, MenB inh, Mtb MbtI inh)
CCN(CC)c1ccc(N)c(C)c1	Mtb MbtI inh 98
COc1ccc(NC(=O)CCc2nc3cc(S(=O)(=O)N4CCCCC4)ccc3n2C)cn1	Mtb MbtI inh 95
O=C1CCC2(CC1)OCCO2	none
CCCCC1(O)CC(C)(C)N([O])C(C)(C)C1	MenB inh 43.8
Cc1c(C(=O)Nc2cccc(F)c2)sc2nc(-c3cc4ccccc4oc3=O)[nH]c(=O)c12	Polio RdRp inh 64.0 (no result: AID504770, MenB inh, Mtb MbtI inh)
O=C(COC(=O)c1cc2ccccc2oc1=O)Nc1ncccn1	Polio RdRp inh 88.0
COc1ccc2cc(Br)ccc2c1CC#N	none (no result: Polio RdRp inh, MenB inh, Mtb MbtI inh)
C=CCC1Cc2ccccc2C(C)N1 (configuration not stated)	none (no result: Polio RdRp inh, MenB inh)
Cc1nnc(C)n1/N=C/c1ccc(N(C)CCO)cc1	none
CC(=Nc1ccccc1)C1=C(O)CCCC1=O	none
CC(=O)N1CCN(c2ccc(N)cc2)CC1	MenB inh 30 (no result: Mtb MbtI inh)
C=CCOC(=O)c1sc(N2CCCC2=O)c(C(=O)OCC)c1C	none
COc1ccc2c(c1)nc(SCC(C)O)n2C (configuration not stated)	none (no result: MenB inh)
Cc1sc2cc(-[n+]3ccc(O)cc3)ccc2[n+]1-c1ccccc1	Mtb MbtI inh 95 (no result: MenB inh)
COC(=O)C(Cc1csc2ccc(Cl)cc12)NC(=O)c1ccccc1 (configuration not stated)	none (no result: Polio RdRp inh, MenB inh, Mtb MbtI inh)
Brc1ccccc1C=Nc1cccc2cnccc12	Polio RdRp inh 81.0 (no result: MenB inh)
CCS(=O)(=O)NCC1COC2(CCCCC2)O1 (configuration not stated)	none
Nc1cc(N)c2cc(-c3ccccc3)oc2c1	Polio RdRp inh 87
C=CCN1C(=O)/C(=C/c2ccco2)C(=O)NC1=S	Mtb MbtI inh 86.3
COc1ccc(C2C(=O)c3ccccc3C2=O)cc1	none
COc1ccccc1OCC#CCN1CCCc2ccccc21	none
Cn1c(=O)c(C2=NS(=O)(=O)c3ccccc3N2)c(O)c2ccccc21	MenB inh 33
O=c1cc(-c2ccccc2)oc2cc(Cl)ccc12	none (no result: Polio RdRp inh, MenB inh, Mtb MbtI inh)
S=c1[nH]nc(Nc2ccccc2)n1-c1ccccc1	Mtb MbtI inh 57.7
CC1(C)CC(=O)C=C(NNc2ccccn2)C1	Mtb MbtI inh 58
CCO/C=C1/C(=O)NC(=O)c2ccccc21	none
Cc1oc2c3c(ccc2c(=O)c1-c1ccc(F)cc1)OCO3	none
CC1COc2c(N3CCN(C)CC3)c(F)cc3c(=O)c(C(=O)N4CCN(c5ncccn5)CC4)cn1c23 (configuration not stated)	none
O=C(c1ccccc1)N1CCn2c1nc1ccccc12	none (no result: Mtb MbtI inh)
Oc1c(C(c2cccs2)N2CCCCC2)ccc2cccnc12 (configuration not stated)	Mtb MbtI inh 97.1
Cc1nn(-c2ccccc2)c(Cl)c1C=C(C#N)C#N	none
